{"source": "PubChem BioAssay (EPA / NIEHS)", "note": "“And” between values parts separate entries of the source, which are not always exact repeats. Equal values may be shown once. Some compounds were tested as several samples or in several runs, with calls that do not always agree. The source made the active and inactive calls. How the source made its calls: active means hit-call score of the fitted dose curve at least 0.9, where 1 is the maximum; inactive means score below 0.9.", "data": [{"assay": "BSK_BT_Bcell_Proliferation: Viability Assessment in the BioMAP Diversity Plus: BT Assay for B cell Proliferation (AID 2284227)", "conditions": "primary human B cells with PBMC", "description": "BSK_BT is a cell-based, multiplexed-readout assay that uses B cell and peripheral blood mononuclear cells, a human vascular primary cell co-culture, with measurements taken at 24 hours after chemical dosing in a microplate: 96-well plate.BSK_BT_Bcell_Proliferation is an assay component measured in the BSK_BT assay. It measures protein content, a form of viability reporter, as detected with absorbance signals by Sulforhodamine staining technology.Data from the assay component BSK_BT_Bcell_Proliferation was analyzed at the endpoint, BSK_BT_Bcell_Proliferation, in the positive analysis fitting direction relative to DMSO as the negative control and baseline of activity. Using a type of viability reporter, gain or loss-of-signal activity can be used to understand cellular changes in viability. To generalize the intended target to other relatable targets, this assay endpoint is annotated to the 'cell cycle' intended target family, where the subfamily is 'proliferation'.\nThe levels of cell surface (or secreted, indicated by the prefix \"s\") biomarker endpoints were measured by ELISA. Overt cytotoxicity to cells in confluent adherent cultures (all systems other than the BT system) was assessed by measuring total protein levels using sulforhodamine B (SRB) staining in parallel cultures at the time of biomarker measurements, indicated as SRB endpoints. For proliferation assays for adherent cell types, individual cell types are cultured at sub-confluence and relative cell numbers quantified by SRB staining at time points optimized for each system (48 h: 3C and CASM3C systems; 72 h: BT and HDF3CGF systems; 96 h: SAg system). SRB was performed by staining cells with 0.1% SRB after fixation with 10% TCA and reading wells at 560 nm.Viability and proliferation of PBMC (T cells) was quantified by Alamar Blue reduction for the SAg and BT systems. For PBMC viability (referred to as PBMC Cytotoxicity within the assay endpoint names), cells were plated (75,000/well in a 96-well plate) and then chemical samples added for 1 h before addition of activators, SEB and TSST-1 (20 ng/mL final concentration each). Cells were incubated for 90 h. Then, Alamar Blue (20 uL/well) (Invitrogen, Cat DAL1100) was added for 6 h, and the plates were read with a fluorescence microplate reader at 546/580 nm (excitation/emission). For PBMC proliferation, cells were plated and activated as above but incubated for only 16 h prior to addition of Alamar Blue. Plates were read after 6 h.", "values": [{"smiles": "O=P1(NCCCl)OCCCN1CCCl", "note": "(stereo unspecified)", "outcome": "inactive"}, {"smiles": "CCCCCCCCCCCC#N", "outcome": "inactive"}, {"smiles": "C=CC(=O)OCC(CC)CCCC", "note": "(stereo unspecified)", "outcome": "inactive"}, {"smiles": "O=S(=O)(c1ccccc1)c1ccccc1", "outcome": "inactive"}, {"smiles": "Cc1ccc(OP(=O)(Oc2ccc(C)cc2)Oc2ccc(C)cc2)cc1", "note": "(tested in a mixture with another compound)", "outcome": "inactive"}, {"smiles": "CC1(C)[C@H](C(=O)O[C@H](C#N)c2cccc(Oc3ccccc3)c2)[C@@H]1C=C(Br)Br", "outcome": "inactive", "AC50": "20 µM (active)"}, {"smiles": "C=CCN(CC=C)C(=O)C(Cl)Cl", "outcome": "inactive"}, {"smiles": "Oc1cc(Cl)ccc1Cl", "outcome": "inactive"}, {"smiles": "CC(C)(c1cc(Cl)c(O)c(Cl)c1)c1cc(Cl)c(O)c(Cl)c1", "outcome": "inactive"}, {"smiles": "CCCOC(=O)c1ccccc1C(=O)OCCC", "outcome": "inactive"}, {"smiles": "CCc1cc(C)cc(CC)c1-c1c(OC(=O)C(C)(C)C)n2n(c1=O)CCOCC2", "outcome": "inactive"}, {"smiles": "COCC(=O)N(c1c(C)cccc1C)N1CCOC1=O", "outcome": "inactive"}, {"smiles": "O=c1[nH]c(Cl)c(Cl)cc1Cl", "outcome": "inactive"}, {"smiles": "Clc1ccc(-c2ccccc2)cc1", "outcome": "inactive"}, {"smiles": "CC(C)(C)C(O)C(Oc1ccc(-c2ccccc2)cc1)n1cncn1", "note": "(stereo unspecified)", "AC50": "29.8 µM (active)"}, {"smiles": "O=C1C(Cl)=C(Cl)C(=O)C(Cl)=C1Cl", "AC50": "26 µM (active)"}, {"smiles": "O=c1c2ccccc2c(=O)c2c1cc(Cl)c1[nH]c3c([nH]c12)c(Cl)cc1c(=O)c2ccccc2c(=O)c13", "outcome": "inactive"}, {"smiles": "COC(C)(C)CCC[C@H](C)C/C=C/C(C)=C/C(=O)OC(C)C", "AC50": "28.8 µM (active)"}, {"smiles": "Nc1ccc(-c2ccc(N)c(N)c2)cc1N", "outcome": "inactive"}, {"smiles": "c1ccc(Nc2ccc3ccccc3c2)cc1", "AC50": "27.2 µM (active)"}, {"smiles": "O=C1C=CC(=O)C=C1", "AC50": "17.8 µM (active) and 24.2 µM (active)"}, {"smiles": "O=C(O)CCCc1ccc(N(CCCl)CCCl)cc1", "AC50": "12.7 µM (active) and 13 µM (active)"}, {"smiles": "CC(C)COP(=O)(OCC(C)C)OCC(C)C", "outcome": "inactive"}, {"smiles": "CC(=O)/C=C/c1ccccc1", "AC50": "26.1 µM (active)"}, {"smiles": "CC(C)CCCCCCCOP(=O)(Oc1ccccc1)Oc1ccccc1", "AC50": "29.5 µM (active)"}, {"smiles": "CC(C)CCCCCCCOC(=O)c1ccccc1C(=O)OCCCCCCCC(C)C", "outcome": "inactive"}, {"smiles": "CCC(C)c1cc([N+](=O)[O-])cc([N+](=O)[O-])c1OC(=O)C=C(C)C", "note": "(stereo unspecified)", "AC50": "32.6 µM (active)"}, {"smiles": "O=[N+]([O-])C=Cc1ccccc1", "AC50": "6.33 µM (active)"}, {"smiles": "CNC(=O)Oc1cc(C)c(SC)c(C)c1", "AC50": "20.1 µM (active)"}, {"smiles": "CC(C)(C)C(=O)CCl", "outcome": "inactive"}]}]}
